PubChem BioAssay (Tox21)
Records with an inconclusive call do not appear. A call without a number means that no potency is given here. A number with no mark means an inactive call. The source made the active and inactive calls. Calls come from the whole dose curve.

Molecular target: Acetylcholinesterase (Homo sapiens) (UniProt P22303)
Assay: Acetylcholinesterase (AChE) small molecule antagonists: fluorescence cell-based qHTS assay (AID 1347398); note: nearly all actives have a fitted effect of over 50% in size
Settings: SH-SY5Y cells; Potency: AChE activity; outcome: AChE activity; series mostly up to 115 µM
Procedure, shortened: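 Cells (SH-SY5Y) attached overnight, were dosed with compound or DMSO vehicle for 30 min at 37 C, and then incubated 40 min at room temperature with acetylthiocholine and Thiolite Green; green fluorescence indexed AChE activity.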
Potency is the fitted concentration of half-maximal effect.

Sequence of Acetylcholinesterase (Homo sapiens) (P22303 whole entry, looked up): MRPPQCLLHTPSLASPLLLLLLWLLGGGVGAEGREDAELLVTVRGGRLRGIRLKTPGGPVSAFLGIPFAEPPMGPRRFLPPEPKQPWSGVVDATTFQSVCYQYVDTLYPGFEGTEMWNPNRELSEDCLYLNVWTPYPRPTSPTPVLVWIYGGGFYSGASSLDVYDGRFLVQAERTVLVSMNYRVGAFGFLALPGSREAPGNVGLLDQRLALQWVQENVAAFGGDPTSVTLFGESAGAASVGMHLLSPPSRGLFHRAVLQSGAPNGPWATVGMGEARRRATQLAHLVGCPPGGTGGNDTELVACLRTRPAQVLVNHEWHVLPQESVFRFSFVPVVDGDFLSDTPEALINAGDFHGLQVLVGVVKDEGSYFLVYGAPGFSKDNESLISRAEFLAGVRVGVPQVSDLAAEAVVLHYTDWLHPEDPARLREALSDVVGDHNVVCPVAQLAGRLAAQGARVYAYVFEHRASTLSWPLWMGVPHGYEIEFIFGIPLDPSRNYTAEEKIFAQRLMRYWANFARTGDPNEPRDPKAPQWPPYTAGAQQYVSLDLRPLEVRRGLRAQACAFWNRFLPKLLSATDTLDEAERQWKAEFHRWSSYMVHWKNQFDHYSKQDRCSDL

| Structure (SMILES) | Potency | outcome | activity change, negative = inhibition |
| --- | --- | --- | --- |
| O=C(O)c1ccc(C(=O)O)c(C(=O)O)c1 | inactive |  |  |
| NC(CO)(CO)CO |  | inactive |  |
| CCCC(C)=O | inactive |  |  |
| COc1ccc(C)cc1[N+](=O)[O-] | inactive |  |  |
| FC(F)(F)c1cccc(Cl)c1 | inactive |  |  |
| COc1ccc(Cl)cc1C(=O)NCCc1ccc(S(=O)(=O)NC(=O)NC2CCCCC2)cc1 | inactive |  |  |
| COC1CCC=CO1 (stereo not given) | inactive |  |  |
| CCCCN(CCO)CCCC | inactive |  |  |
| CC(=O)Nc1c(I)c(NC(C)=O)c(I)c(C(=O)O)c1I | inactive |  |  |
| C/C=C(\C)C(=O)OCc1ccccc1 | inactive |  |  |
| O=C(O)c1cc(Cl)cc(Cl)c1 | inactive |  |  |
| CC(C)c1cccc(C(C)C)c1 | inactive |  |  |
| O=C1CCCCCCCCCCOCCCCO1 | inactive |  |  |
| CCC(C)(C)c1cc(O)c(C(C)(C)CC)cc1O | inactive |  |  |
| CN(C)c1ccc(C2(c3ccc(N(C)C)cc3)OC(=O)c3cc(N(C)C)ccc32)cc1 | inactive |  |  |
| O=C1CCC(C2CCCCC2)CC1 | inactive |  |  |
| C/C=C1/CC2C=CC1C2 (stereo not given) | inactive |  |  |
| COc1ccc(OC(F)(F)F)cc1CN[C@H]1CCCN[C@H]1c1ccccc1 | inactive |  |  |
| O=C(O)C[C@H](O)C[C@H](O)/C=C/c1c(C2CC2)nc2ccccc2c1-c1ccc(F)cc1 |  |  | 8.09% [at 23.8 µM] |
| O=C1CCCC(=O)O1 | inactive |  |  |

| Structure (SMILES) | Potency | outcome | activity change, negative = inhibition |
| --- | --- | --- | --- |
| C=CCOCC(CC)(CO)COCC=C | inactive |  |  |
| C=C1C(=C/C=C2\CCC[C@]3(C)[C@@H]([C@H](C)/C=C/[C@@H](O)C4CC4)CC[C@@H]23)C[C@@H](O)C[C@@H]1O | inactive |  |  |
| Cc1cc(Nc2ccc(O)cc2)ccc1N | inactive |  |  |
| O=C1c2ccccc2C(=O)C1c1ccccc1 | inactive |  |  |
| [O-][n+]1ccccc1SSc1cccc[n+]1[O-] | 12 µM (active) |  |  |
| CO[Si](CCCNCCN)(OC)OC | inactive |  |  |
| Cc1nc(C2CCCCC2)c(-c2ccc(S(N)(=O)=O)c(F)c2)o1 | inactive |  |  |
| CC(=O)OC[C@H]1O[C@@H](n2ncc(=O)[nH]c2=O)[C@H](OC(C)=O)[C@@H]1OC(C)=O | inactive |  |  |
| Cc1nc2ccc(Cl)cc2[nH]1 | 25.1 µM (active) |  |  |
| CCCC(=O)C(C)=O | inactive |  |  |
| C=CC(=O)OCCOC(=O)CCC(=O)O | inactive |  |  |
| CC(C)(C)c1ccc(S)cc1 | inactive |  |  |
| COCCc1ccc(OCC2CO2)cc1 (stereo not given) | inactive |  |  |
| O=C1OC(=O)c2cccc3cccc1c23 | inactive |  |  |
| c1ccc2sc(SSc3nc4ccccc4s3)nc2c1 |  |  | 3.45% [at 23.8 µM] |
| C#CCN(C)Cc1ccccc1 | inactive |  |  |
| CC(C)(CO)[C@@H](O)C(=O)NCCCO | inactive |  |  |
| Cc1oc(=O)oc1CN1CCN(c2cc3c(cc2F)c(=O)c(C(=O)O)c2n3C(C)S2)CC1 (stereo not given) | inactive |  |  |
| C=Cc1ccc(O)c(OC)c1 | inactive |  |  |
| CC(C)(C)C(=O)OCOC(=O)[C@@H]1N2C(=O)[C@@H](NC(=O)[C@H](N)c3ccccc3)[C@H]2SC1(C)C | inactive |  |  |
